In PubChem BioAssay (Tox21):
Records with an inconclusive call do not appear. Activity calls are given as the source filed them. Unless noted, the call rests on the fitted dose curve; in most records, active means well fitted curve in the direction sought with a large enough effect in the repeat runs; inconclusive means weak or mixed curves; inactive means no such curve, though single readings can be large; an effect the other way counts as inactive or inconclusive. Positions of bridges follow the written chain, without caps; N, C: chain ends. Non-standard residues stand in square brackets, D forms with d. Residues, ends and D or L forms follow the SMILES beside them. hArg = N=C(N)NCCCC[C@H](N)C(=O)O; Mpa = O=C(O)CCS

Columns and labels:
[1] = qHTS assay to identify small molecule agonists of the vitamin D receptor (VDR) signaling pathway - cell viability counter screen (AID 743224); further: series mostly up to about 63 µM; on the % scale 0 is the no-effect control and ±100 the full control effect; nearly all actives have a fitted effect of over 50% in size
In short: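 VDR-bla cell line, quantitative HTS format; 16 h compound incubation (37C, 5% CO2); ATP-based CellTiter-Glo luminescence measured in the reporter assay wells.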

[2] = qHTS assay to identify small molecule antagonists of the vitamin D receptor (VDR) signaling pathway - cell viability counter screen (AID 743225); further: on the % scale 0 is the no-effect control and ±100 the full control effect; nearly all actives have a fitted effect of over 50% in size
In short: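 Luminescent cell viability (CellTiter-Glo) in VDR-bla HEK 293T cells after 16 h compound exposure at 37C in the presence of 3 nM final 1-alpha,25-dihydroxy vitamin D3.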

[3] = qHTS assay to identify small molecule agonists of the NFkB signaling pathway (AID 1159509; active means well fitted curve in the direction sought with a large enough effect in the signal ratio in the repeat runs, not every such curve was filed as active; the % refers to the signal ratio; further: series mostly up to about 61 µM; on the % scale 0 is the no-effect control and ±100 the full control effect)
In short: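 After overnight attachment, reporter cells received test compounds, DMSO or positive controls and were incubated 5 hr at 37 C. FRET substrate was then added for 1.5 hr at room temperature before dual-emission fluorescence reading.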

[4] = qHTS assay to identify small molecule agonists of the NFkB signaling pathway - cell viability counter screen (AID 1159515; calls by dose curve; further: series mostly up to about 61 µM; on the % scale 0 is the no-effect control and ±100 the full control effect; nearly all actives have a fitted effect of over 55% in size)
In short: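 Viability in NFkB-bla ME-180 cells was measured by CellTiter-Glo luminescence, 30 min room temperature, in wells already treated 5 hr with compounds and read for reporter FRET.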

[5] = qHTS assay to identify small molecule agonists of the endoplasmic reticulum stress response signaling pathway - cell viability counter screen (AID 1159517; calls by dose curve;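 further: HeLa cells carrying an ER stress response element beta-lactamase reporter; series mostly up to about 61 µM; on the % scale 0 is the no-effect control and ±100 the full control effect; nearly all actives have a fitted effect of over 50% in size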)
In short: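 Counter-screen wells were identical to the reporter wells. Cells were plated at 1,500 per well and dosed for 5 hr, then read for luminescence 30 min after CellTiter-Glo addition.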

[6] = qHTS assay to identify small molecule antagonists of the retinoid-related orphan receptor gamma (ROR-gamma) signaling pathway - cell viability counter screen (AID 1159520); further: on the % scale 0 is the no-effect control and ±100 the full control effect; nearly all actives have a fitted effect of over 50% in size
In short: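 Tet-on ROR gamma CHO cells were given compounds for 2 hr, then doxycycline hyclate at 1 uM final, and incubated 16 hr at 37 C. Viability was measured as ATP content by CellTiter-Glo luminescence.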

[7] = molecular target: Nuclear receptor ROR-gamma (Homo sapiens) (UniProt P51449); assay: qHTS assay to identify small molecule antagonists of the retinoid-related orphan receptor gamma (ROR-gamma) signaling pathway (AID 1159521)
In short: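 CHO cells expressing RORγ under a TET-on promoter, luciferase under RORE control. Dox 1 uM final, 16 h; compounds added 2 h prior. Luminescence decrease measured.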

[8] = qHTS assay to identify small molecule agonists of the AP-1 signaling pathway - cell viability counter screen (AID 1159525; calls by dose curve; further: nearly all actives have a fitted effect of over 55% in size)
In short: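 AP-1-bla ME-180 cells in Opti-MEM with 0.5% dialyzed FBS, compound exposure 5 h at 37 C in 15-point titration. Viability read in the same wells as ATP content by CellTiter-Glo luminescence, normalised to tetra-n-octylammonium bromide and DMSO controls.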

[9] = qHTS assay to identify small molecule agonists of the AP-1 signaling pathway (AID 1159526; calls by dose curve; further: on the % scale 0 is the no-effect control and ±100 the full control effect)
[10] = qHTS assay to identify small molecule agonists of the endoplasmic reticulum stress response signaling pathway (AID 1159516; active means well fitted activation curve with a large enough effect in the signal ratio in the repeat runs, not every such curve was filed as active; the % refers to the signal ratio; further: on the % scale 0 is the no-effect control and ±100 the full control effect)
In short: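 ER stress element reporter (bla) in HeLa. 1,500 cells/well, overnight attachment; 5 hr compound; 2 hr RT substrate; dual-emission fluorescence.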

Cn1nnc2c(C(N)=O)ncn2c1=O
inactive: outcome [1] | outcome [2] | outcome [3] | outcome [4] | outcome [5] | outcome [6] | outcome [7] | outcome [8] | outcome [9]

C/C(=C1\CCOC(=O)S1)N(C=O)Cc1cnc(C)nc1N
inactive: outcome [1] | outcome [3] | outcome [4] | outcome [5] | outcome [6] | outcome [7] | outcome [8] | outcome [9]

Cn1c(=O)c2[nH]c(Br)nc2n(C)c1=O
inactive: outcome [1] | outcome [2] | outcome [3] | outcome [4] | outcome [5] | outcome [6] | outcome [7] | outcome [8] | outcome [9]

COC(=O)CCCCC(CCSS/C(CCO)=C(\C)N(C=O)Cc1cnc(C)nc1N)SC(C)=O (stereo unspecified)
inactive: outcome [1] | outcome [2] | outcome [3] | outcome [4] | outcome [5] | outcome [6] | outcome [7] | outcome [8] | outcome [9]

CN(C)CCCCl
inactive: outcome [1] | outcome [2] | outcome [3] | outcome [4] | outcome [5] | outcome [6] | outcome [7] | outcome [8] | outcome [9]

CC1=C(C(=O)O)N2C(=O)[C@@H](NC(=O)[C@H](N)C3=CCC=CC3)[C@H]2SC1
inactive: outcome [1] | outcome [2] | outcome [3] | outcome [4] | outcome [5] | outcome [6] | outcome [7] | outcome [8] | outcome [9]

Cc1cccc(Cl)c1
inactive: outcome [1] | outcome [2] | outcome [3] | outcome [4] | outcome [5] | outcome [6] | outcome [7] | outcome [8] | outcome [9]

CC(C)COC(=O)c1ccccc1
inactive: outcome [1] | outcome [3] | outcome [4] | outcome [5] | outcome [6] | outcome [8] | outcome [9]

CCC(C)C(C)=O (stereo unspecified)
inactive: outcome [1] | outcome [2] | outcome [3] | outcome [4] | outcome [5] | outcome [6] | outcome [7] | outcome [8] | outcome [9]

CCCCCCCCCCCCCCCCCCOCCO
inactive: outcome [1] | outcome [3] | outcome [10] | outcome [5] | activity, negative = cytotoxicity [6] -10.1% [at 19 µM] | activity change, negative = inhibition [7] -12.9% [at 19 µM] | viability change, negative = cytotoxic [8] -27.1% [at 15.8 µM] | activation [9] 0.248% [at 15.8 µM]

CCOCCOCC
inactive: outcome [1] | outcome [3] | outcome [4] | outcome [5] | outcome [6] | outcome [7] | outcome [8] | outcome [9]

OCC1(CO)COCOC1
inactive: outcome [1] | outcome [2] | outcome [3] | outcome [4] | outcome [5] | outcome [6] | outcome [7] | outcome [8] | outcome [9]

C=CCSSCCC
inactive: outcome [1] | outcome [3] | outcome [4] | outcome [5] | outcome [6] | outcome [7] | outcome [8] | outcome [9]

CCC(=O)CC
inactive: outcome [1] | outcome [3] | outcome [4] | outcome [5] | outcome [6] | outcome [7] | outcome [8] | outcome [9]

COC(=O)c1cccc(Cl)c1
inactive: outcome [1] | outcome [3] | outcome [4] | outcome [5] | outcome [6] | outcome [7] | outcome [8] | outcome [9]

c1ccc(-c2nn[nH]n2)cc1
inactive: outcome [1] | outcome [2] | outcome [3] | outcome [10] | outcome [5] | outcome [6] | outcome [7] | outcome [8] | outcome [9]

CCCCCC/C=C/C(=O)OC
inactive: outcome [1] | outcome [2] | outcome [3] | outcome [10] | outcome [5] | outcome [6] | outcome [8] | outcome [9]

Cc1ccc2c(c1)C(=O)c1ccccc1C2=O
inactive: outcome [1] | outcome [2] | outcome [3] | outcome [10] | outcome [5] | outcome [6] | outcome [7] | outcome [8] | outcome [9]

CO[Si](CCCn1c(=O)n(CCC[Si](OC)(OC)OC)c(=O)n(CCC[Si](OC)(OC)OC)c1=O)(OC)OC
inactive: outcome [1] | outcome [2] | outcome [3] | outcome [10] | outcome [5] | outcome [6] | outcome [7] | outcome [8] | outcome [9]

CC(O)COC(C)(C)C (stereo unspecified)
inactive: outcome [1] | outcome [2] | outcome [3] | outcome [10] | outcome [5] | outcome [6] | outcome [7] | outcome [8] | outcome [9]

CC1CCc2c(N3CCC(O)CC3)c(F)cc3c(=O)c(C(=O)O)cn1c23 (stereo unspecified)
inactive: outcome [1] | outcome [3] | outcome [5] | outcome [6] | outcome [7] | outcome [8] | outcome [9]

O=C(O)CNC(=O)CNC(=O)CNC(=O)CSC(=O)c1ccccc1
inactive: outcome [1] | outcome [2] | outcome [3] | outcome [10] | outcome [5] | outcome [6] | outcome [8] | outcome [9]

CC(C)=CCC[C@@](C)(O)[C@H]1CC=C(C)CC1
inactive: outcome [1] | outcome [2] | outcome [3] | outcome [10] | outcome [5] | outcome [6] | outcome [7] | outcome [8] | outcome [9]

OC[C@H]1O[C@@H](O[C@@H]2[C@@H](CO)O[C@](O)(CO)[C@H]2O)[C@H](O)[C@@H](O)[C@H]1O
inactive: outcome [1] | outcome [2] | outcome [3] | outcome [10] | outcome [5] | outcome [6] | outcome [7] | outcome [8] | outcome [9]

NC(=O)[C@@H]1CSSCCC(=O)N[C@@H](CCCCN=C(N)N)C(=O)NCC(=O)N[C@@H](CC(=O)O)C(=O)N[C@@H](Cc2c[nH]c3ccccc23)C(=O)N2CCC[C@H]2C(=O)N1 ([Mpa][hArg]GDWPC-NH2; disulfide 1-7)
inactive: outcome [1] | outcome [2] | outcome [3] | outcome [10] | outcome [5] | outcome [6] | outcome [7] | outcome [8] | outcome [9]

O=C(CN1CCNCC1)NC1CCCCC1
inactive: outcome [1] | outcome [2] | outcome [3] | outcome [10] | outcome [5] | outcome [6] | outcome [8] | outcome [9]
